{"source": "the antibiotic and cytotoxicity screens of Wong et al. (2023)", "note": "Among all 39,000 compounds or so, about 3,300 (8.5%) were called active. The sample holds actives, similar compounds and a random draw of the others, so the mix is not that of the screen."}
{"system": "HepG2", "assay": "cytotoxicity call (relative viability < 0.9)", "settings": "10 µM"}
{"compound": "C[C@H]1CN([C@@H](C)CO)C(=O)c2cccc(NC(=O)Nc3ccc(C(F)(F)F)cc3)c2O[C@H]1CN(C)C(=O)NC1CCCCC1", "cytotoxicity call": "inactive"}
{"compound": "O=C(Nc1ccc2c(c1)[C@@H]1C[C@H](CC(=O)N3CCc4ccccc4C3)O[C@H](CO)[C@@H]1O2)C1CCOCC1", "cytotoxicity call": "inactive"}
{"compound": "C[C@@H]1CN([C@H](C)CO)C(=O)Cc2cc(NC(=O)Nc3cccc4ccccc34)ccc2O[C@H]1CN(C)S(=O)(=O)c1ccc(F)cc1", "cytotoxicity call": "inactive"}
{"compound": "COc1ccc(NC(=O)N(C)C[C@H]2OCCCC[C@H](C)Oc3ccc(NS(=O)(=O)c4ccc(OC)cc4)cc3C(=O)N([C@H](C)CO)C[C@@H]2C)cc1", "cytotoxicity call": "inactive"}
{"compound": "O=C(C[C@@H]1C[C@H]2c3cc(NC(=O)C4CCOCC4)ccc3O[C@H]2[C@@H](CO)O1)NCCN1CCCCC1", "cytotoxicity call": "inactive"}
{"compound": "NC(=O)CC1=NC(=O)CS1", "cytotoxicity call": "inactive"}
{"compound": "O=C(C[C@H]1CC[C@H]2[C@@H](COC[C@@H](O)CN2S(=O)(=O)c2ccccc2)O1)NCCN1CCCC1", "cytotoxicity call": "inactive"}
{"compound": "COc1ccc(NC(=O)N(C)C[C@@H]2Oc3ccc(NC(=O)CCCN(C)C)cc3C(=O)N([C@@H](C)CO)C[C@H]2C)cc1", "cytotoxicity call": "inactive"}
{"compound": "C[C@H](CO)N1C[C@H](C)[C@@H](CN(C)C(=O)Nc2ccccc2)Oc2ccc(NC(=O)CCCCCC(=O)Nc3ccccc3N)cc2CC1=O", "cytotoxicity call": "inactive"}
{"compound": "O.O=C(O)C1C(O)CCC2CN3CCc4c([nH]c5ccccc45)C3CC21", "note": "(configuration not stated)", "cytotoxicity call": "inactive"}
{"compound": "C[C@@H]1CN([C@H](C)CO)C(=O)Cc2cc(NC(=O)CCCCCC(=O)Nc3ccccc3N)ccc2O[C@H]1CN(C)Cc1ccccc1", "cytotoxicity call": "inactive"}
{"compound": "C=CCN([C@@H](Cc1ccccc1)[C@@H](O)c1cn(CCCNC(=O)C(=O)NC)nn1)S(=O)(=O)c1ccccc1[N+](=O)[O-]", "cytotoxicity call": "inactive"}
{"compound": "CNC(=O)c1ccc2c(c1)OCO2", "cytotoxicity call": "inactive"}
{"compound": "CO[C@@H]1CN(C)C(=O)c2cc(NC(=O)Nc3ccccc3)ccc2OC[C@@H](C)N(C(=O)CN(C)C)C[C@H]1C", "cytotoxicity call": "inactive"}
{"compound": "C[C@@H]1CN([C@H](C)CO)C(=O)c2cc(C#CCN(C)C)cnc2O[C@H]1CN(C)Cc1ccc2c(c1)OCO2", "cytotoxicity call": "inactive"}
{"compound": "C=CCOC(=O)[C@H]1[C@@H]2C(=O)O[C@@H](c3ccccc3)[C@@H](c3ccccc3)N2[C@@H](c2ccc(OCCOC(=O)[C@@H]3C[C@@H]4C(=O)N[C@@H](CC(C)C)C(=O)N4[C@@H]3c3cccc(OCCO)c3)cc2)[C@]12C(=O)Nc1ccccc12", "cytotoxicity call": "inactive"}
{"compound": "CCNC(=O)N1CCN(CCO)CC1", "cytotoxicity call": "inactive"}
{"compound": "C[C@@H]1CCCCO[C@H](CN(C)Cc2ccc(C(=O)O)cc2)[C@@H](C)CN([C@H](C)CO)C(=O)c2cc(NS(=O)(=O)c3ccccc3)ccc2O1", "cytotoxicity call": "inactive"}
{"compound": "C[C@H](CO)N1C[C@H](C)[C@H](CN(C)S(=O)(=O)c2ccc(F)cc2)Oc2ncc(C#Cc3ccc(F)cc3)cc2C1=O", "cytotoxicity call": "active"}
{"compound": "Oc1c(I)cc(Cl)c2cccnc12", "cytotoxicity call": "active"}
{"compound": "C[C@@H]1CN([C@@H](C)CO)C(=O)c2cccc(NS(=O)(=O)c3ccc(Cl)cc3)c2O[C@H]1CN(C)C(=O)Nc1ccc(C(F)(F)F)cc1", "cytotoxicity call": "inactive"}
{"compound": "C[C@H](CO)N1C[C@H](C)[C@@H](CN(C)Cc2ccncc2)OCCCC[C@H](C)Oc2ccc(NC(=O)NC3CCCCC3)cc2C1=O", "cytotoxicity call": "inactive"}
{"compound": "CCN1CCC[C@@H]1CN1CNC(=S)NC1", "cytotoxicity call": "active"}
{"compound": "CSc1nc(C)nc2ccccc12", "cytotoxicity call": "inactive"}
{"compound": "C[C@@H]1CN([C@@H](C)CO)C(=O)c2cc(NC(=O)CCCCCC(=O)Nc3ccccc3N)ccc2O[C@H]1CN(C)Cc1ccccc1", "cytotoxicity call": "active"}
{"compound": "C[C@@H]1CN([C@@H](C)CO)C(=O)c2cc(NC(=O)NC3CCCCC3)ccc2O[C@@H](C)CCCCO[C@@H]1CN(C)Cc1ccncc1", "cytotoxicity call": "inactive"}
{"compound": "Nc1ccc(C(=O)O)cc1", "cytotoxicity call": "inactive"}
{"compound": "COc1ccc(S(=O)(=O)Nc2ccc3c(c2)C(=O)N([C@H](C)CO)C[C@@H](C)[C@H](CN(C)Cc2ccccc2)OCCCC[C@H](C)O3)cc1", "cytotoxicity call": "inactive"}
{"compound": "Cc1ccc(S(=O)(=O)N(C)C[C@@H]2Oc3ccc(NS(=O)(=O)c4cccs4)cc3CC(=O)N([C@H](C)CO)C[C@@H]2C)cc1", "cytotoxicity call": "inactive"}
{"compound": "COc1ccc(S(=O)(=O)N(C)C[C@@H]2OCCCC[C@H](C)Oc3ccc(NS(=O)(=O)c4ccc(Cl)cc4)cc3C(=O)N([C@H](C)CO)C[C@H]2C)cc1", "cytotoxicity call": "active"}
{"compound": "COc1ccc(NC(=O)Nc2ccc3c(c2)C(=O)N([C@H](C)CO)C[C@H](C)[C@H](CN(C)S(=O)(=O)c2ccc(Cl)cc2)OCCCC[C@H](C)O3)cc1", "cytotoxicity call": "inactive"}
{"compound": "c1ccc(Oc2ccncc2)cc1", "cytotoxicity call": "inactive"}
{"compound": "C[C@@H]1CCCCO[C@H](CN(C)Cc2ccc(Cl)c(Cl)c2)[C@H](C)CN([C@H](C)CO)C(=O)c2cc(NC(=O)CCC(F)(F)F)ccc2O1", "cytotoxicity call": "active"}
{"compound": "C[C@@H]1CCCCO[C@@H](CN(C)C(=O)c2ccncc2)[C@H](C)CN([C@@H](C)CO)C(=O)c2cc(NS(=O)(=O)c3ccc(Cl)cc3)ccc2O1", "cytotoxicity call": "inactive"}
{"compound": "C[C@H](O)C#Cc1ccc2c(c1)O[C@H](CN(C)C(=O)c1ccncc1)[C@H](C)CN([C@@H](C)CO)S2(=O)=O", "cytotoxicity call": "inactive"}
{"compound": "C[C@H](CO)N1C[C@H](C)[C@@H](CN(C)C(=O)Cc2ccccc2)OCCCC[C@H](C)Oc2ccc(NS(=O)(=O)c3cccs3)cc2C1=O", "cytotoxicity call": "inactive"}
{"compound": "C[C@H](CO)N1C[C@H](C)[C@@H](CN(C)Cc2ccc(C(=O)Nc3ccccc3N)cc2)Oc2ccc(NC(=O)Nc3ccccc3)cc2CC1=O", "cytotoxicity call": "inactive"}
{"compound": "C[C@@H]1CN([C@H](C)CO)C(=O)c2cccc(NC(=O)Nc3ccc(C(F)(F)F)cc3)c2O[C@H]1CN(C)CC1CCCCC1", "cytotoxicity call": "active"}
{"compound": "C[C@@H]1CN([C@@H](C)CO)C(=O)c2cc(NC(=O)C3CCCCC3)ccc2O[C@@H](C)CCCCO[C@H]1CN(C)Cc1ccc(Cl)c(Cl)c1", "cytotoxicity call": "active"}
{"compound": "C[C@@H]1CN([C@H](C)CO)C(=O)c2cc(NS(=O)(=O)c3ccc(F)cc3)ccc2O[C@@H](C)CCCCO[C@@H]1CN(C)C(=O)Cc1ccccc1", "cytotoxicity call": "inactive"}
{"compound": "C[C@@H]1CN([C@@H](C)CO)C(=O)Cc2cc(NC(=O)Nc3ccccc3)ccc2O[C@@H]1CN(C)Cc1ccc(C(F)(F)F)cc1", "cytotoxicity call": "active"}
